Data from PubChem BioAssay (NCATS).
Results filed as inconclusive are left out. A call without a number means that no potency is given here. Unmarked numbers belong to inactive results. Calls of active or inactive are those of the source. Calls come from the whole dose curve; as a rule, active = well fitted curve in the direction sought with a large enough effect; inconclusive = small, poorly fitted or top-dose-only effect, or another doubt; inactive = no such curve, though single readings can be large; an effect the other way counts as inactive or inconclusive. Bridge positions count the residues as written; N and C are the ends. Square brackets hold non-standard residues; d marks the D form. Peptide text beside a SMILES is read from it. * marks the point of attachment. NMeY = CN[CH](Cc1ccc(O)cc1)C(=O)O; βNA = c1ccc2cc(N*)ccc2c1; Cbz = O=C(OCc1ccccc1)*

How the values were obtained:
[1] = molecular target: Cellular tumor antigen p53 (Homo sapiens) (UniProt P04637); assay: Primary qHTS for small molecule compounds that upregulate eGFP-tagged delta133p53alpha (in N-terminal) cells. (AID 2060322); settings: NCI-H358 eGFP-delta133p53alpha fluorescence, 24 h; activation: hits give high values; note: nearly all actives have a fitted effect of over 75% in size; note: potency is the fitted concentration of half-maximal effect; for activation: series mostly up to about 56 µM
Chain of Cellular tumor antigen p53 (Homo sapiens) (P04637 whole entry, looked up): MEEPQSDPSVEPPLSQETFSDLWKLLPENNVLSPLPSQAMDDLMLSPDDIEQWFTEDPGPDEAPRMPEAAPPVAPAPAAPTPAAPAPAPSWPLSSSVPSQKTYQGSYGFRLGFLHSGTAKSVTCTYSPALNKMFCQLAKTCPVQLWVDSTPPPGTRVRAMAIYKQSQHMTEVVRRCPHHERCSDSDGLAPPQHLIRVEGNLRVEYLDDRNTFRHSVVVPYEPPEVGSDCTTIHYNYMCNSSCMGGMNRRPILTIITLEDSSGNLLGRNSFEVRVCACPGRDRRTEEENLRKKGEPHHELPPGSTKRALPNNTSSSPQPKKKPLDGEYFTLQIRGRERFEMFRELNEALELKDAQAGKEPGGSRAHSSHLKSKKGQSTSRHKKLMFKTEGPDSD
Outline: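 NCI-H358 cells pre-induced 24 h with 10 ng/ml doxycycline to express N-terminal eGFP-delta133p53alpha, then dosed 24 h at 37C without doxycycline; fixed, Hoechst-stained, GFP intensity by laser scanning cytometry, normalized to DMSO (0%) and 57.5 uM 5-azacytidine (100%).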

[2] = molecular target: Aldehyde dehydrogenase, mitochondrial (Homo sapiens) (UniProt P05091); assay: qHTS for Inhibitors of the Aldehyde Dehydrogenase Family (ALDH2) Primary screen (AID 2061308); note: nearly all actives have a fitted effect of over 55% in size
[3] = molecular target: Retinaldehyde dehydrogenase 3 (Homo sapiens) (UniProt P47895); assay: qHTS for Inhibitors of the Aldehyde Dehydrogenase Family (ALDH1A3) Primary screen (AID 2061315)

SMILES | activation [1] [%] | Potency [2] | Potency [3] | Potency [1] | activity change, negative = inhibition [2] | activity change, negative = inhibition [3]
CC(/C=C/C1(O)C(C)(C)CC(O)CC1(C)O)OC1OC(CO)C(O)C(O)C1O (stereo unspecified) | -5.34 | inactive | inactive | – | – | –
CC1(C)CC[C@]2(C(=O)O)CC[C@]3(C)C(=CCC4[C@@]5(C)C[C@@H](O)[C@H](O)[C@](C)(CO)C5CC[C@]43C)[C@@H]2[C@@H]1O (stereo partly specified) | 12.5 | inactive | inactive | – | – | –
CC(C)=CCc1cc2c(cc1O)OC[C@H]1c3ccc(O)cc3O[C@@H]21 | -3.82 | inactive | inactive | – | – | –
Cc1c(C(=O)NCCCO)cnn1-c1nc(-c2cccc(C(F)(F)F)c2)cs1 | – | inactive | inactive | 9.53 µM (active) | – | –
CCC(C)C1NC(=O)C2CCCN2C(=O)C(NC(C)=O)C(C)OC(=O)C(Cc2ccc(OC)cc2)N(C)C(=O)C2CCCN2C(=O)C(C(C)C)NC1=O (stereo unspecified) (Ac-TPIVP[NMeY](Me); ester 1-C; configuration not given here) | 15.3 | inactive | inactive | – | – | –
CC1CCC2C(=CCC(O)C2(C)C)C1(C)Cc1c(O)cc(CO)c(C=O)c1O (stereo unspecified) | 9.92 | inactive | inactive | – | – | –
COC(=O)C1=COC(O[C@@H]2O[C@H](COC(=O)/C=C/c3ccc(O)cc3)[C@@H](O)[C@H](O)[C@H]2O)C2C(CO)=CCC12 (stereo partly specified) | -23.7 | inactive | inactive | – | – | –
C=CC(C)(O)CC/C=C(\C)C(=O)O[C@@H]1[C@@H](O)[C@H](OC(C)(C=C)CC/C=C(\C)C(=O)O[C@@H]2O[C@H](CO)[C@@H](O)[C@H](O)[C@H]2O)O[C@H](CO)[C@H]1OC(=O)/C(C)=C/CCC(C)(O)C=C (stereo partly specified) | -19.8 | inactive | inactive | – | – | –
COC(=O)C1=CO[C@@H](O[C@@H]2O[C@H](CO)[C@@H](O)[C@H](O)[C@H]2O)[C@@H]2[C@@](C)(O)[C@@H](OC(=O)/C=C/c3ccc(O)cc3)C[C@]12O | -0.763 | inactive | inactive | – | – | –
CC1=CC2/C=C(\C)CC[C@@H](O)[C@@H](O)[C@@H]3O[C@@H]3C(=O)[C@]23C(=O)N[C@@H](CC(C)C)[C@@H]3[C@@H]1C (stereo partly specified) | 0 | inactive | inactive | – | – | –
C=C1C(O)C[C@@H]2C(C(=O)O)=CO[C@@H](O[C@@H]3O[C@H](CO)[C@@H](O)[C@H](O)[C@H]3OC(=O)c3ccc(O)cc3)[C@H]12 (stereo partly specified) | 9.82 | inactive | inactive | – | – | –
COc1ccc(C[C@H]2COC(=O)[C@@H]2Cc2ccc(O[C@@H]3O[C@H](CO)[C@@H](O)[C@H](O)[C@H]3O)c(OC)c2)cc1OC | 15.2 | inactive | inactive | – | – | –
O=C(c1ccc(OC(F)F)c(C#Cc2ccccn2)c1)N1Cc2cccnc2C1 | 4.77 | inactive | inactive | – | – | –
O=C(NCCCc1ccccc1)c1cccc(-c2cc(O)c3ncccc3c2)c1 | 7.67 | inactive | inactive | – | – | –
COc1cc(/C=C/CO)ccc1O[C@@H]1O[C@H](CO)[C@@H](O)[C@H](O)[C@H]1O | -6.25 | inactive | inactive | – | – | –
CCCC(CCC)C(=O)NCc1ccc2c(cnn2-c2ccccc2OC)c1 | -5.25 | inactive | inactive | – | – | –
CC(=O)O[C@H]1C[C@@]2(C)[C@@H](C[C@@H](O)[C@H]3[C@@]4(C)CC[C@@H](O)[C@@H](C)[C@@H]4CC[C@@]32C)/C1=C(\CCC=C(C)C)C(=O)O | 9 | inactive | inactive | – | – | –
CCN(CCNC(=O)Nc1ccccc1Br)c1cccc(C)c1 | 5.67 | inactive | inactive | – | – | –
C=CC(C)(O)CC/C=C(\C)COC1O[C@H](CO)[C@@H](O)[C@H](O)[C@H]1O (stereo partly specified) | -14.5 | inactive | inactive | – | – | –
C=C(C)[C@@H]1CC[C@]2(C(=O)O)CC[C@]3(C(=O)O)[C@H](CCC4[C@@]5(C)CCC(=O)C(C)(C)C5CC[C@]43C)C12 (stereo partly specified) | 33.9 | inactive | inactive | – | – | –
C=C(C(=O)O)[C@@H]1CC[C@@]2(C)CCC[C@@](C)(O)[C@@H]2C1 | 10.7 | inactive | inactive | – | – | –

SMILES | activation [1] [%] | Potency [2] | Potency [3] | Potency [1] | activity change, negative = inhibition [2] | activity change, negative = inhibition [3]
NC(=O)[C@H](Cc1ccccc1)NC(=O)[C@H](CCCN=C(N)N)NC(=O)C12CC3CC(CC(C3)C1)C2 | -9 | – | – | – | 0.973% [at 11.2 µM] | -5.76% [at 11.2 µM]
COc1cc(-c2cccc(O)c2)cc2c1OCO2 | 2.68 | inactive | inactive | – | – | –
CC(C)C[C@H](CC(=O)NO)C(=O)N[C@@H](Cc1ccc2ccccc2c1)C(=O)N[C@@H](C)C(=O)NCCN | -11.7 | inactive | inactive | – | – | –
CC(C)CC(NC(=O)OCc1ccccc1)C(=O)NC(CC(C)C)C(=O)NC(CCC(=O)O)C(=O)Nc1ccc2ccccc2c1 (stereo not drawn) (Cbz-Leu-Leu-Glu-βNA; configuration not given here) | -5.67 | inactive | inactive | – | – | –
CC(C)c1cc2c(c(O)c1O[C@@H]1O[C@H](CO)[C@@H](O)[C@H](O)[C@H]1O)CC1(O)CCC(O)C(C)(C)C1CC2 (stereo partly specified) | -22.1 | inactive | inactive | – | – | –
CC1(C)CC[C@]2(C(=O)O)CC[C@]3(C)C(=CCC4[C@@]5(C)CC[C@H](O[C@@H]6O[C@H](CO)[C@@H](O)[C@H](O)[C@H]6O[C@@H]6O[C@H](CO)[C@@H](O)[C@H](O)[C@H]6O)[C@@](C)(CO)C5CC[C@]43C)[C@@H]2C1 (stereo partly specified) | 9.82 | inactive | inactive | – | – | –
CCOc1ccc(-c2cc(NC(=O)c3c(F)cccc3F)c(C(=O)O)s2)cc1 | 15.7 | inactive | inactive | – | – | –
C=C1C2CCC3C(CCC4[C@@]3(C)CCC[C@@]4(C)C(=O)O)(C2)[C@@H]1OC(=O)/C(C)=C\C (stereo partly specified) | -8.93 | inactive | inactive | – | – | –
C=CC[N+]1([C@H]2C[C@H]3[C@@H]4CC[C@H]5C[C@H](OC(C)=O)[C@@H](N6CCCCC6)C[C@]5(C)[C@H]4CC[C@]3(C)[C@H]2OC(=O)CC)CCCCC1 | -3.67 | inactive | inactive | – | – | –
Cc1ccc(-c2ncc[nH]2)cc1NC(=O)c1ccc(OCc2ccccn2)cc1 | -2.86 | inactive | inactive | – | – | –
COc1ccc(/C=C/C(=O)O[C@H]2[C@H](O[C@H]3[C@@H]4C=CO[C@@H](O[C@@H]5O[C@H](CO)[C@@H](O)[C@H](O)[C@H]5O)[C@@H]4[C@@]4(CO)O[C@@H]34)O[C@@H](C)[C@H](O)[C@H]2OC(C)=O)cc1 | -0.763 | inactive | inactive | – | – | –
Fc1ccccc1-c1nc2ccn(Cc3ccc(-c4ccc(C(F)(F)F)cc4C(F)(F)F)nn3)cc-2n1 | 17 | inactive | inactive | – | – | –
COc1ccc(/C=C/C(=O)O[C@@H]2[C@@H](OC(C)=O)[C@@H](OC(C)=O)[C@H](O[C@H]3[C@@H]4C=CO[C@@H](O[C@@H]5O[C@H](CO)[C@@H](O)[C@H](O)[C@H]5O)[C@@H]4[C@@]4(CO)O[C@@H]34)O[C@H]2C)cc1O | -16 | inactive | inactive | – | – | –
C=C1CC[C@@]2(OC1)O[C@H]1CC3C4CC=C5C[C@@H](O[C@@H]6O[C@@H](C)[C@H](O)[C@@H](O)[C@H]6O)C[C@@H](O[C@@H]6O[C@H](C)[C@H](O)[C@H](O)[C@H]6O[C@@H]6O[C@@H](C)[C@H](O)[C@@H](O)[C@H]6O)[C@]5(C)C4CC[C@]3(C)[C@H]1[C@@H]2C (stereo partly specified) | -4.58 | inactive | inactive | – | – | –
O=c1[nH]c2ccc(C#CCN3CCC(Cc4ccccc4)CC3)cc2[nH]1 | -3.57 | inactive | inactive | – | – | –
COC(=O)C[C@H]1C(C)(C)[C@H](OC(=O)c2ccccc2)C2CC3=C4CC(=O)O[C@@H](c5ccoc5)[C@]4(C)CCC3[C@@]1(C)C2=O (stereo partly specified) | -5.34 | inactive | inactive | – | – | –
CC(C)/C=C1\NC(=O)C(C(C)C)n2c1nc1c(c2=O)C=CC=CO1 (stereo unspecified) | -7.63 | inactive | inactive | – | – | –
CC1CC(=O)[C@]2(O)C(C(=O)OCCc3ccc(O)cc3)=CO[C@@H](O[C@@H]3O[C@H](CO)[C@@H](O)[C@H](O)[C@H]3O)[C@H]12 (stereo partly specified) | -18.3 | inactive | inactive | – | – | –
CC(C)CC(=O)OC[C@@]1(O)C[C@@]23CC[C@H]4[C@@](C)(CCC[C@@]4(C)C(=O)O)[C@@H]2CC[C@@H]1C3 | -13 | inactive | inactive | – | – | –
C=C1CCC2C(C(C)(C)O)CCC2(C)CC(O)C(=C)CCC1O (stereo unspecified) | -12.5 | inactive | inactive | – | – | –
C=C1C(=O)OC2/C=C(\C)CC/C=C(\C=O)C(OC)C(OC(=O)C(C)CC)C12 (stereo unspecified) | – | inactive | inactive | 16.6 µM (active) | – | –
